This is one part of a sample in which hits are shown more often than they occur.
HIV RNase H inh-1 = inhibitors of HIV-1 reverse transcriptase RNase H | P04585 | RT-RNase H RNA/DNA duplex cleavage, fluorescence | inhibition, % at 10 µM | 65,000 tested, 1.9% active; in the data active means inhibition above about 50%
HIV RNase H inh-2 = confirmation of HIV-1 reverse transcriptase RNase H inhibitors; AID 651; 1,000 tested, 39% active; shares compounds with HIV RNase H inh-1; inhibition, % at 10 µM; Recombinant RT RNase H, fluorescent RNA/DNA duplex cleavage; in the data active means inhibition above about 48%; inconclusive means no clear call, values can overlap the other calls
Numbers without * were called inactive.

For COCC(=O)Nc1nc(-c2ccccc2)ns1 the results were HIV RNase H inh-1 1.
Screening Nc1nnc(SCc2ccccc2F)n1-c1ccccc1 returned HIV RNase H inh-1 -20.
For Nc1nonc1-c1noc(CCCCCN2C(=O)c3ccccc3C2=O)n1 the results were HIV RNase H inh-1 -32.
For Cc1cc(NC(=O)c2noc3c2CCCC3)n(-c2ccccc2)n1 the results were HIV RNase H inh-1 -4.
`O=C(O)c1ccc(Cl)c(NC(=O)C2CCCN2S(=O)(=O)c2cccc3nsnc23)c1` (configuration not stated) gave HIV RNase H inh-1 -1.
`CCN(CC)c1ccc(C(=S)N2CCN(c3ccccc3)CC2)cc1` gave HIV RNase H inh-1 73* and HIV RNase H inh-2 26.
For CCOCC(=O)Nc1c(C(=O)Nc2ccc(OC)cc2OC)oc2ccccc12 the results were HIV RNase H inh-1 17.
Screening O=C(NCCc1c[nH]c2ccccc12)C1Cc2ccccc2CN1C(=O)c1ccco1 (configuration not stated) returned HIV RNase H inh-1 9.
`CCC1(C)Cc2c(C#N)c(N)sc(=S)c2CO1` (configuration not stated) gave HIV RNase H inh-1 26.
Cc1ccc(NC(=O)N2CCC(C(=O)NCC(C)C)CC2)cc1 was read as HIV RNase H inh-1 -13.
For C/C=C/Cn1c(N2CCCCCC2)nc2c1c(=O)[nH]c(=O)n2C the results were HIV RNase H inh-1 87* and HIV RNase H inh-2 40.
Screening COc1ccc(Br)cc1C1CC(=O)N2CN(C)CSC2=C1C#N (configuration not stated) returned HIV RNase H inh-1 80* and HIV RNase H inh-2 64*.
O=C(O)c1ccc(COc2c(F)c(F)c(F)c(F)c2F)o1 was read as HIV RNase H inh-1 15.
CS(=O)(=O)Nc1ccc(C(=O)Nc2ccccc2C(=O)N2CCCC2)cc1 was read as HIV RNase H inh-1 -4.
Screening CCOC(=O)c1sc(NC(C)=O)c(C(=O)OCC)c1C returned HIV RNase H inh-1 -3.
CCCc1cc(=O)[nH]c(/N=C(/NC(=O)C(C)N2C(=O)c3ccccc3C2=O)Nc2ccccc2)n1 (configuration not stated) was read as HIV RNase H inh-1 2.
COc1cc(-c2nn3c(COc4ccccc4)nnc3s2)cc(OC)c1OC was read as HIV RNase H inh-1 71* and HIV RNase H inh-2 29.
`CCN(CC)c1ccc(C=N/C(C#N)=C(\N)C#N)cc1` gave HIV RNase H inh-1 80* and HIV RNase H inh-2 45.
COc1ccc2cc3cc(C(=O)NCc4ccccn4)oc3nc2c1 was read as HIV RNase H inh-1 -22.
Screening CCOC(=O)c1cnc(SCC(=O)Nc2cc(OC)cc(OC)c2)nc1N returned HIV RNase H inh-1 -3.
`CC1(C)Cc2noc(N)c2C(C)(C)N1OC(=O)c1ccco1` gave HIV RNase H inh-1 -4.
For Cn1c(=O)n(C/C=C/c2ccccc2)c(=O)c2c1nc1n2CCCN1c1ccc(F)cc1 the results were HIV RNase H inh-1 -5.
CCn1c(=NC(=O)c2ccc(N3C(=O)CCC3=O)cc2)sc2c(OC)ccc(OC)c21 was read as HIV RNase H inh-1 56* and HIV RNase H inh-2 inconclusive.
Oc1ccc(N=Cc2ccc(O)c(O)c2)cc1 was read as HIV RNase H inh-1 50.
Screening Cc1c(OCC(F)(F)F)ccnc1CS(=O)c1nc2ccccc2[nH]1 (configuration not stated) returned HIV RNase H inh-1 74* and HIV RNase H inh-2 33.
CCOC(=O)c1cnn(CC2CCCCC2)c1N was read as HIV RNase H inh-1 47.
For COc1ccc(NC(=O)C2CC(=O)OC2(C)C)cc1 (configuration not stated) the results were HIV RNase H inh-1 3.
`Cc1nc(N2CCN(C(c3ccccc3)c3ccccc3)CC2)[nH]c(=O)c1C` gave HIV RNase H inh-1 3.
COc1cc(-c2nnc3sc(-c4ccncc4)nn23)cc(OC)c1OC was read as HIV RNase H inh-1 14.
For Cc1cccc2cc3c(N)c(C(=O)N4CCOCC4)sc3nc12 the results were HIV RNase H inh-1 0.
Cc1nc2sc3c(c2c(=O)o1)CCCC3 was read as HIV RNase H inh-1 -50.
Screening COCCOC(=O)C1=C(C)NC(=O)N(C(C)=O)C1c1ccc(Cl)cc1 (configuration not stated) returned HIV RNase H inh-1 -13.
For N#CC1=C(N)Oc2cc(O)ccc2C1c1cccs1 (configuration not stated) the results were HIV RNase H inh-1 -39.
OCCN1CCN(CC(O)COc2ccc3ccccc3c2)CC1 (configuration not stated) was read as HIV RNase H inh-1 -4.
COc1nc2c(C)cccc2cc1-c1noc(-c2ccncc2)n1 was read as HIV RNase H inh-1 1.
For CC1=C(C(=O)Nc2ccc(Cl)cc2)C(c2cccs2)n2nnnc2N1 (configuration not stated) the results were HIV RNase H inh-1 73* and HIV RNase H inh-2 5.
Screening O=C(COc1ccc(S(=O)(=O)NC2CCCCC2)cc1)Nc1ccc2c(c1)OCCO2 returned HIV RNase H inh-1 -13.
For O=C(O)c1ccc(CSc2nnnn2C2CCCCC2)cc1 the results were HIV RNase H inh-1 -8.
For CSc1nnc2c(n1)OC=Nc1ccccc1-2 the results were HIV RNase H inh-1 -11.
Screening COc1ccc(-n2c(Cc3cccn3C)nnc2SCC(=O)N2CCCc3ccccc32)cc1 returned HIV RNase H inh-1 1.
Screening CCCOC(=O)CSC1=C(C#N)C(c2ccccc2OCC)C(C#N)C(=O)N1 (configuration not stated) returned HIV RNase H inh-1 6.
`c1ccc2sc(SN3CCOCC3)nc2c1` gave HIV RNase H inh-1 79* and HIV RNase H inh-2 37.
`O=C1NC(c2ccccc2)(C(F)(F)F)C(=O)N1Cc1cccnc1` (configuration not stated) gave HIV RNase H inh-1 -28.
Screening N#CC1=C2SCN(c3ccccc3)CN2C(=O)CC1c1cccs1 (configuration not stated) returned HIV RNase H inh-1 -5.
CCOC(=O)CCc1c(C)c(C#N)c2nc3ccccc3n2c1-n1ccnc1C was read as HIV RNase H inh-1 2.
`CN1CCN(C(=O)c2sc(=S)n(-c3ccccc3)c2N)CC1` gave HIV RNase H inh-1 95* and HIV RNase H inh-2 59*.
Screening COC(=O)C1C2C=CC3(CN(Cc4ccco4)C(=O)C13)O2 (configuration not stated) returned HIV RNase H inh-1 -2.
For O=C(NCCCN1CCN(c2cccc(Cl)c2)CC1)C1CCC(=O)N1Cc1ccccc1Cl (configuration not stated) the results were HIV RNase H inh-1 4.
Screening COc1cc(OC)c(NC2=NCCCCC2)cc1Cl returned HIV RNase H inh-1 4.
O=C(Nc1cc(N2CCOCC2)ncn1)Nc1cccc2ccccc12 was read as HIV RNase H inh-1 -2.
COc1ccccc1OCC(O)CN1C(=O)NC(C)(C)C1=O (configuration not stated) was read as HIV RNase H inh-1 -15.
For O=C(c1ccc2nc(-c3ccco3)c(-c3ccco3)nc2c1)N1CCC2(CC1)OCCO2 the results were HIV RNase H inh-1 75* and HIV RNase H inh-2 33.
`O=C(Cc1coc(-c2ccc(F)cc2)n1)N1CCOCC1` gave HIV RNase H inh-1 -18.
`CC(C)(C)c1ccc(-c2nnc3sc(-c4ccncc4)nn23)cc1` gave HIV RNase H inh-1 95* and HIV RNase H inh-2 58*.
O=C(c1cc(Cl)cc(Cl)c1)N1CCOCC1 was read as HIV RNase H inh-1 -6.
